Experimental findings from PubChem BioAssay are described below.

Calls of active or inactive are those of the source.

For assay [1], the system named is PRMT1 (protein arginine N-methyltransferase 1). The experiment in a line: PRMT1 binders on small-molecule microarrays, primary screen, biochemical, small-molecule microarray, 635 nm fluorescence (AID 1088).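 Further: binding of Prmt1 protein to compounds spotted on small-molecule microarray slides.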 As to conditions: small-molecule microarray binding, higher = more signal.
The nature of assay [2]: yeast growth modulation, basal conditions, primary screen, YJM789 clinical isolate, OD600, 24 h (AID 1089).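 Further: growth of clinical yeast isolate S. cerevisiae YJM 789 seeded 1000 cells per well; test concentration not given here.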 As to conditions: S. cerevisiae YJM789 growth, higher = more signal, called active from +8 up or from −8 down.
The nature of assay [3]: fission yeast growth modulation, primary screen, strain 972, OD600, 24 h, no modulator (AID 1090).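 Further: basal condition with compound alone and no growth modifier present; test concentration not given here.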 The note with it: S. pombe 972 growth, higher = more signal, called active from +8 up or from −8 down.
A short description of assay [4]: S. cerevisiae growth modulation with rapamycin, primary screen, strain BY4716, OD600, 96 h (AID 1091). Further: test concentration not given here. As to conditions: higher = more signal, called active from +8 up or from −8 down.
Assay [5] concerns the target Torsin-1A-interacting protein 2 (Homo sapiens) (UniProt Q8NFQ8). In words: LULL1 binders on small-molecule microarray, primary screen, cell lysate, human LULL1 lysate, 635/667 nm fluorescence (AID 1092).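 Further: probe is lysate of COS7 cells overexpressing human LULL1; score merges per-feature 667 nm fluorescence with signal-to-noise.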 The note with it: hLULL1 lysate binding, 635 nm fluorescence, higher = more signal.
The nature of assay [6]: E. coli growth modulation, two-sided OD650, primary screen, E. coli filamentation project, strain DRC41, 24 h (AID 1093).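 Further: MC1000 strain lacking acrAB efflux and sulA so SOS filamentation is blocked; test concentration not given here.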 The note with it: OD650, 24 h, higher = more signal, called active from +8 up or from −8 down.
Assay [7] in a line: small-molecule microarray binders of probe aLefty2, primary screen, biochemical, biotinylated probe, 635/667 nm fluorescence (AID 1094).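 Further: score merges spot fluorescence near 667 nm with spot signal-to-noise ratio.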 The note with it: higher = more signal.
The subject of assay [8] is Noggin (protein binding on small-molecule microarray). In words: Noggin binders on small-molecule microarray, primary screen, biochemical, 635/667 nm fluorescence (AID 1095).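 Further: score merges 667 nm feature fluorescence with signal to noise over triplicate slides.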 The note with it: 635 nm fluorescence, higher = more signal.
In assay [9] the target is Neurogenic locus notch homolog protein 3 (Homo sapiens) (UniProt Q9UM47). The experiment in a line: NOTCH3 binders on small-molecule microarray, primary screen, biochemical, 635/667 nm fluorescence (AID 1096). As to conditions: NOTCH3 binding, 635 nm fluorescence, higher = more signal.
The nature of assay [10]: small-molecule microarray binders of probe aEGFR, primary screen, biochemical, biotinylated probe, 635/667 nm fluorescence (AID 1097).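 Further: probe is a biotinylated anti-EGFR antibody binding compounds printed on slides; score combines fluorescence near 667 nm and signal to noise of each spot.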 The note with it: higher = more signal.

Sequence of Torsin-1A-interacting protein 2 (Homo sapiens) (Q8NFQ8 whole entry, looked up): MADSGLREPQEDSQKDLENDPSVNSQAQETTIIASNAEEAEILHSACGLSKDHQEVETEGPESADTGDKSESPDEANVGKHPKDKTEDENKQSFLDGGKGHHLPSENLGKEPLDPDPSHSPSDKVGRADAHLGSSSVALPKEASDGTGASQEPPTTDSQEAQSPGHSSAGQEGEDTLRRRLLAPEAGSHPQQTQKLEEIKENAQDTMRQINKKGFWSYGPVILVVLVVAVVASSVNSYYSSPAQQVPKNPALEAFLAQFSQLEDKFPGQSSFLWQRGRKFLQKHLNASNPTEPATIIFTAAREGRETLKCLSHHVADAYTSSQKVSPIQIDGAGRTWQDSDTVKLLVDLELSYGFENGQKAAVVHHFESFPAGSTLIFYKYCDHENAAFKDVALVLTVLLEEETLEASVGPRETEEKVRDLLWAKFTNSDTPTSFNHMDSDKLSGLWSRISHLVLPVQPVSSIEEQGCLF
Sequence of Neurogenic locus notch homolog protein 3 (Homo sapiens) (Q9UM47 whole entry, looked up): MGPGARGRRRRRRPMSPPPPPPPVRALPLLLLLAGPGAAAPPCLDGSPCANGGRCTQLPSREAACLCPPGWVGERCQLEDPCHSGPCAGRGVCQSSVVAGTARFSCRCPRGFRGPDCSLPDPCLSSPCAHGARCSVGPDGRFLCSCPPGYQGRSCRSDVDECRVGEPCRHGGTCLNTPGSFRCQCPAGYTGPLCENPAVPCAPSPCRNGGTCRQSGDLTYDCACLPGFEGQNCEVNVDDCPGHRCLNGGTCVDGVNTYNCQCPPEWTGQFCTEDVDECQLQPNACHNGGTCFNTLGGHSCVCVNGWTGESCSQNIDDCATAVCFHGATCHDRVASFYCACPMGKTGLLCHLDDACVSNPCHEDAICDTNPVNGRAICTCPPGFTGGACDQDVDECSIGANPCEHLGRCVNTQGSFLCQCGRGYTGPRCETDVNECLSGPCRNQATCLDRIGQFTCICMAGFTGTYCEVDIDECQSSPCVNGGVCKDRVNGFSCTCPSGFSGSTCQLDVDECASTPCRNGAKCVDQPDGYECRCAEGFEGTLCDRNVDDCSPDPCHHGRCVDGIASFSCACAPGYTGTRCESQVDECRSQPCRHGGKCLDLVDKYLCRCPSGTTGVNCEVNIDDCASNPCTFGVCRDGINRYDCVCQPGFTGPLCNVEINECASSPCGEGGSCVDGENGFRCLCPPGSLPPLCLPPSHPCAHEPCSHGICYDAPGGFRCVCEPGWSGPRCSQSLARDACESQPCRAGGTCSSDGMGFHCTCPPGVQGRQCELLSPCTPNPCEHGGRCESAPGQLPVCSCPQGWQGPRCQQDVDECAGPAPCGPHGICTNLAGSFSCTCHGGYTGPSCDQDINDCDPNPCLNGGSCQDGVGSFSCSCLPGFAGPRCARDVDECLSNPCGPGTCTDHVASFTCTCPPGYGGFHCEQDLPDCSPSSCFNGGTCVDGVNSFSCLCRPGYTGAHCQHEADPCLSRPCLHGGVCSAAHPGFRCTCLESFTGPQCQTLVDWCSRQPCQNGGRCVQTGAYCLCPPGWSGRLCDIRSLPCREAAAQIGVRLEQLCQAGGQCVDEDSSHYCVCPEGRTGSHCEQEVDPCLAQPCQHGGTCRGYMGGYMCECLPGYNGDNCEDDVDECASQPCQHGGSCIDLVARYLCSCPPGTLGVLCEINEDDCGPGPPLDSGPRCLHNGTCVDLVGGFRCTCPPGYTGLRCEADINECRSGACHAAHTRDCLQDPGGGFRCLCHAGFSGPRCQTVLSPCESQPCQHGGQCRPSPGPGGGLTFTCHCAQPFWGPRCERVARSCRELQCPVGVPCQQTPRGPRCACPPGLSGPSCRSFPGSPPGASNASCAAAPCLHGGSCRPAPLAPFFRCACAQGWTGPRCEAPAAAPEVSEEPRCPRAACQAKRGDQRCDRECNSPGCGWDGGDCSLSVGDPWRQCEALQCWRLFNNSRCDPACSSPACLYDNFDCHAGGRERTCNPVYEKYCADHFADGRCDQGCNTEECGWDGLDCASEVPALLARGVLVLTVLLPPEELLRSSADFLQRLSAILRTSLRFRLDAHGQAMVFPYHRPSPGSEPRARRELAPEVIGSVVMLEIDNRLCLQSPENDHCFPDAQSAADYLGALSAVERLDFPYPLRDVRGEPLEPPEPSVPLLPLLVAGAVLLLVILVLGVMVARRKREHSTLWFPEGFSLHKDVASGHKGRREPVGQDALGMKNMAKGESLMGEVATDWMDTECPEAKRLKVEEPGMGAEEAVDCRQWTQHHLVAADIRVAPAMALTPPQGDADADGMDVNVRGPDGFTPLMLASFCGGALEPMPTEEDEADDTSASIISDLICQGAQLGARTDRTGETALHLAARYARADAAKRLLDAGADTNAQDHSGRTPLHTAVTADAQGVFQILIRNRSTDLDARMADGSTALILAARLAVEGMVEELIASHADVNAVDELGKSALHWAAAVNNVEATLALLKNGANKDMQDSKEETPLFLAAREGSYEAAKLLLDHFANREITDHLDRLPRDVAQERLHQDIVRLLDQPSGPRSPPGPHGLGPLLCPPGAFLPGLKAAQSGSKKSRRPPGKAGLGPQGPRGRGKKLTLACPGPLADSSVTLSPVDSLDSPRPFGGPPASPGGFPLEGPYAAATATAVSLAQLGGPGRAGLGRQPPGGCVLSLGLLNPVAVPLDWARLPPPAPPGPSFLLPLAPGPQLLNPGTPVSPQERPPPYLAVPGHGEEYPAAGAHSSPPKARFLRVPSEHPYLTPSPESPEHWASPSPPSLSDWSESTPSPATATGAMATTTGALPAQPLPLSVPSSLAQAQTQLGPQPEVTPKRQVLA

Regarding `COc1cc2c(cc1O)C(c1cccs1)N(Cc1cc3c(cc1Br)OCO3)CC2` (stereo not given), the composite z-score in [1] was 1.53; in assay [5] it was 3.45; in assay [7], 0.183; in [8], 0.289; in [9], 1.07; in [10] it was 0.0778. Also, the z-score in assay [2] was -0.592 (inactive); in [3], -4.96 (inactive); in assay [4], -0.859 (inactive); in assay [6] it was -1.45 (inactive).

For `COc1cc2c(cc1O)C(C1CC1)N(Cc1cccc(OC(F)(F)F)c1)CC2` (stereo not given), the composite z-score was 0.694 in assay [1]; 1.88 in [5]; -0.0575 in [7]; -0.242 in assay [8]; -0.167 in assay [9]; 0.0009 in [10]. For the same compound, the z-score in [2] was -2.19 (inactive); in assay [3], -5.25 (inactive); in assay [4], -2.53 (inactive); in [6], 0.394 (inactive).

In the case of `COc1cccc(C)c1NC(=O)O[C@H]1[C@H](OC(=O)Nc2ccc3c(c2)OCO3)[C@@H](OC(=O)Nc2ccc3c(c2)OCO3)[C@@H](OC)O[C@@H]1CO`, the composite z-score was 1.54 in assay [1]; 3.58 in [5]; 0.218 in assay [7]; 1.4 in assay [8]; 1.04 in assay [9]; -0.0031 in assay [10]. The z-score is 1.94 (inactive) in [2], 2.2 (inactive) in assay [3], 8.01 (active) in [4] and 1.23 (inactive) in [6].

For the compound `CCCC=C(CCC)[C@@H](NC(=O)C(C)(C)C)c1ccc(C(=O)OC)cc1`, the composite z-score was 0.0225 in [1]; 3.12 in assay [5]; 0.498 in assay [7]; -0.383 in [8]; 0.803 in assay [9]; -0.0023 in assay [10]. Further, the z-score was 0.647 (inactive) in assay [2], 1.51 (inactive) in [3], 1.68 (inactive) in assay [4] and -0.447 (inactive) in assay [6].

As for `O=C1OCCC=C[C@H]2OC34C=CCN(Cn5nnc6ccccc65)C(=O)[C@H]3N(CCCO)C(=O)[C@@H]4C12` (stereo not given in full), the composite z-score in [1] is -1.72; in [5], -1.7; in assay [7], -0.209; in assay [8], -0.677; in [9], -0.99; in assay [10], -0.264. Besides, the z-score in [2] was 0.0799 (inactive); in assay [3], -0.973 (inactive); in [4], -0.342 (inactive); in assay [6], 1.81 (inactive).

For the compound `CCCCCN1CC=CC23O[C@@H]4/C=C\CCC(C)OC(=O)C4[C@H]2C(=O)N(C(CO)C(C)C)[C@@H]3C1=O` (stereo not given in full), the composite z-score in [1] is 0.0839; in assay [5] it was 2.1; in assay [7], -0.506; in [8], -0.087; in assay [9] it was 0.165; in assay [10] it was -0.14. For the same compound, the z-score in assay [2] is -0.646 (inactive); in assay [3] it was -0.957 (inactive); in assay [4], -1.02 (inactive); in assay [6], 1.5 (inactive).

Consider `C=CC[C@]1(C(=O)N2CCOCC2)COC(c2ccc(OCCCO)cc2)=N1`, for which the composite z-score is 1.55 in [1]; 4.02 in assay [5]; 0.0386 in assay [7]; 0.78 in assay [8]; 1.09 in [9]; -0.0828 in assay [10]. The z-score in [2] is -0.544 (inactive); in assay [3], -0.243 (inactive); in assay [4], -1.28 (inactive); in [6], 0.0927 (inactive).

In the case of `CN(C)C(=O)[C@@]1(Cc2ccccc2)N=C(c2ccc(OCCCO)cc2)O[C@H]1c1ccccc1`, the composite z-score in assay [1] was 0.584; in assay [5], 3.4; in [7], 0.344; in [8], -0.642; in [9], 0.229; in assay [10], 0.642. Besides, the z-score is -0.826 (inactive) in [2], -2.23 (inactive) in assay [3], 0.221 (inactive) in [4] and 0.982 (inactive) in [6].

`Cc1ccc(S[C@]2(C(=O)NCC(F)(F)F)CC(=O)N(Cc3cc(C(F)(F)F)cc(C(F)(F)F)c3)[C@@H]2c2ccc(CO)cc2)cc1`: the composite z-score in [1] was 1.31; in [5] it was 1.79; in assay [7] it was -0.152; in assay [8], -0.556; in assay [9], -0.133; in [10] it was -0.181. Further, the z-score in assay [2] was 0.0966 (inactive); in [3] it was -0.322 (inactive); in assay [4], -1.53 (inactive); in assay [6] it was -0.002 (inactive).

For the compound `C=CCOC(=O)[C@@H]1[C@H]2C(=O)O[C@H](c3ccccc3)[C@H](c3ccccc3)N2[C@H](c2ccc(OCCOC(=O)[C@@H]3C[C@@H]4C(=O)N[C@@H](CCCC[N+](C)(C)C)C(=O)N4[C@@H]3c3ccc(O)cc3)cc2)[C@@]12C(=O)Nc1ccc(I)cc12`, the composite z-score in [1] was 1.53; in assay [5], 2.21; in assay [7], -0.103; in [8], 0.989; in assay [9], 1.07; in assay [10], -0.0006. The z-score in [2] is 0.954 (inactive); in assay [3], -1.48 (inactive); in assay [4] it was 1.02 (inactive); in [6], -0.0235 (inactive).

As for `COC(=O)[C@@H]1N=C(c2ccc(OCCCO)cc2)O[C@@H]1c1ccccc1`, the composite z-score in [1] is -1.01; in assay [5] it was 1.58; in assay [7] it was -0.149; in assay [8], -0.993; in assay [9] it was -1; in assay [10], -0.0485. Besides, the z-score was -1.16 (inactive) in [2], -2.33 (inactive) in [3], -2.55 (inactive) in assay [4] and 1.11 (inactive) in [6].

Turning to `[N-]=[N+]=Nc1ccccc1[C@H]1OC(c2ccc(OCCCO)cc2)=N[C@@]1(Cc1ccccc1)C(=O)NCCN1CCOCC1`, the composite z-score in [1] was found to be 1.57; in assay [5] it was 3.23; in assay [7], 0.363; in [8], 1.36; in [9], 1.05; in assay [10], 0.688. For the same compound, the z-score in assay [2] was 0.0597 (inactive); in assay [3], -1.75 (inactive); in assay [4], 1.72 (inactive); in assay [6] it was 1.06 (inactive).

For the compound `CCCNC(=O)[C@@]1(Sc2ccc(C)cc2)CC(=O)N(C2Cc3ccccc3C2)[C@@H]1c1ccc(CO)cc1I`, the composite z-score in assay [1] was 0.918; in assay [5] it was 1.28; in assay [7], -0.0321; in assay [8], -0.287; in assay [9] it was -0.0184; in [10] it was -0.126. For the same compound, the z-score in assay [2] is -0.452 (inactive); in [3] it was -1.32 (inactive); in assay [4] it was 1.21 (inactive); in assay [6] it was 0.761 (inactive).

As for `CC(C)C(CO)N1C(=O)[C@@H]2C3C(=O)OCCC/C=C\[C@H]3OC23C=CCN(Cn2nnc4ccccc42)C(=O)[C@@H]13` (stereo not given in full), the composite z-score is 0.828 in assay [1]; 3.72 in [5]; -0.159 in assay [7]; -0.421 in assay [8]; 0.144 in assay [9]; -0.268 in assay [10]. The z-score is 0.0005 (inactive) in assay [2], -0.299 (inactive) in assay [3], 0.0668 (inactive) in assay [4] and 0.167 (inactive) in [6].

In the case of `Cc1ccc(S[C@]2(C(=O)NCC(F)(F)F)CC(=O)N(Cc3cc(C(F)(F)F)cc(C(F)(F)F)c3)[C@@H]2c2ccc(CO)cc2I)cc1`, the composite z-score in assay [1] was -0.0631; in assay [5], -0.0923; in assay [7] it was -0.054; in [8] it was -0.716; in [9], -1.32; in assay [10] it was -0.556. For the same compound, the z-score is -2.58 (inactive) in [2], -2.58 (inactive) in assay [3], -0.857 (inactive) in [4] and -0.3 (inactive) in assay [6].
